Where “and” joins values, the source holds several entries; their conditions need not be identical. Equal values may be shown once. Screen size: about 5,500 compounds; about 2,000 (36%) were called active. About 18% were inconclusive and are not listed. No stated cut-off is given here; in the data, active means normalized growth mostly below about 0.91 (no sharp cut-off); inconclusive means no clear call, values can overlap the other calls; inactive means mostly above about 0.92. This is one part of the list.
Experiment: chemical genetic growth profiling, strain panel (AID 1159580);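 further: tested at 20 µM; growth read once vehicle control cultures reached saturation at 30 °C; 1 = growth at the plate median or of vehicle wells; lower values mean less growth of the strain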
Details: S. cerevisiae deletion strains, growth OD

Measured: normalized growth

Cc1[nH]c2ccccc2c1CN(C)C
inactive: locus YAL021C, strain ccr4, hits give low values 1.01 | locus YAL026C, strain drs2, hits give low values 1.03 | locus YAL030W, strain snc1, hits give low values 1.02 | locus YBL061C, strain skt5, hits give low values 1.02 | locus YBR009C, strain hhf1, hits give low values 1.02 | locus YBR021W, strain FUR4, hits give low values 0.951 | locus YBR023C, strain chs3, hits give low values 1.02 | locus YBR171W, strain sec66, hits give low values 1.02 | locus YBR229C, strain ROT2, hits give low values 0.998 | locus YBR231C, strain swc5, hits give low values 1.02 | locus YBR279W, strain paf1, hits give low values 1.01 | locus YCL011C, strain gbp2, hits give low values 1.02 | locus YCL016C, strain dcc1, hits give low values 1.01 | locus YCL029C, strain bik1, hits give low values 0.986 | locus YCL069W, strain vba3, hits give low values 1.01 | locus YCR088W, strain abp1, hits give low values 1.02 | locus YDL005C, strain med2, hits give low values 1.03 | locus YDL035C, strain GPR1, hits give low values 1.01 | locus YDL040C, strain nat1, hits give low values 1.02 | locus YDL074C, strain BRE1, hits give low values 1 | locus YDL101C, strain DUN1, hits give low values 1.01 | locus YDL134C, strain PPH21, hits give low values 1.02 | locus YDL185W, strain tfp1, hits give low values 1.01 | locus YDL192W, strain arf1, hits give low values 0.983 | locus YDR001C, strain nth1, hits give low values 1.01 | locus YDR069C, strain doa4, hits give low values 1.02 | locus YDR101C, strain arx1, hits give low values 0.968 | locus YDR137W, strain rgp1, hits give low values 1.03 | locus YDR150W, strain NUM1, hits give low values 1.01 | locus YDR159W, strain sac3, hits give low values 1.05 | locus YDR162C, strain NBP2, hits give low values 1.07 | locus YDR195W, strain ref2 1.03 | locus YDR297W, strain sur2, hits give low values 1.02 | locus YDR318W, strain mcm21, hits give low values 0.995 | locus YDR334W, strain swr1, hits give low values 1.01 | locus YDR335W, strain msn5, hits give low values 1.01 | locus YDR388W, hits give low values 0.993 | locus YDR392W, strain spt3, hits give low values 1.03 | locus YDR502C, strain sam2, hits give low values 0.987 | locus YEL003W, strain gim4, hits give low values 1.01 | locus YEL037C, strain rad23, hits give low values 1.01 | locus YEL061C, strain CIN8 (second series), hits give low values 1.03 | locus YEL061C, strain CIN8, hits give low values 1.02 | locus YER015W, strain faa2, hits give low values 1.01 | locus YER016W, strain bim1, hits give low values 1.01 | locus YER110C, hits give low values 0.984 | locus YER111C, strain swi4, hits give low values 1.03 | locus YER155C, strain BEM2, hits give low values 0.983 | locus YER167W, strain BCK2, hits give low values 1 | locus YFR010W, strain ubp6, hits give low values 1.01 | locus YGL078C, strain dbp3, hits give low values 1.01 | locus YGL086W, strain mad1, hits give low values 0.996 | locus YGL167C, strain pmr1, hits give low values 1.04 | locus YGL173C, strain kem1, hits give low values 1.03 | locus YGL227W, strain vid30, hits give low values 1.01 | locus YGL240W, strain doc1, hits give low values 1.01 | locus YGL248W, strain PDE1, hits give low values 1.03 | locus YGL253W, strain hxk2, hits give low values 1.02 | locus YGR135W, strain pre9, hits give low values 0.995 | locus YGR229C, strain SMI1, hits give low values 1.06 | locus YGR252W, strain gcn5, hits give low values 0.908 | locus YHR013C, strain ard1, hits give low values 1.03 | locus YHR027C, strain rpn1, hits give low values 1.03 | locus YHR030C, strain SLT2, hits give low values 1 and 0.988 | locus YHR079C, strain IRE1 (second series), hits give low values 0.995 | locus YHR079C, strain IRE1, hits give low values 0.982 | locus YHR094C, strain hxt1, hits give low values 0.989 | locus YHR129C, strain ARP1, hits give low values 1.01 | locus YHR142W, strain chs7, hits give low values 1.03 | locus YHR200W, strain rpn10, hits give low values 0.991 | locus YIL066C, strain RNR3, hits give low values 1.02 | locus YIL073C, strain SPO22, hits give low values 1.02 | locus YIL125W, strain kgd1, hits give low values 1.01 | locus YIR030C, strain dcg1, hits give low values 0.99 | locus YJL092W, strain hpr5, hits give low values 1.01 | locus YJL095W, strain BCK1 (second series), hits give low values 1.02 | locus YJL095W, strain BCK1, hits give low values 1.06 and 0.973 | locus YJL115W, strain asf1, hits give low values 1.02 | locus YJL129C, strain trk1, hits give low values 1.03 | locus YJL134W, strain LCB3, hits give low values 0.994 | locus YJL154C, strain vps35, hits give low values 1.02 | locus YJL164C, strain tpk1, hits give low values 1.01 | locus YJL166W, strain qcr8, hits give low values 1.02 | locus YJL168C, strain set2, hits give low values 0.993 | locus YJL187C, strain SWE1 (second series), hits give low values 1.01 | locus YJL187C, strain SWE1, hits give low values 1.02 | locus YJR043C, strain POL32, hits give low values 0.995 | locus YJR066W, strain TOR1, hits give low values 0.906

Source: PubChem BioAssay AID1159580 (chemical genetic matrix, 2015)
